# “And” between values parts separate entries of the source, which are not always exact repeats. Identical values can stand only once. Inconclusive results are not listed. A call without a number means that no potency is given here. Some compounds were tested as several samples or in several runs, with calls that do not always agree. The source made the active and inactive calls. Unless noted, the call rests on the fitted dose curve; in most records, active means well fitted curve in the direction sought with a large enough effect in the repeat runs; inconclusive means weak or mixed curves; inactive means no such curve, though single readings can be large; an effect the other way counts as inactive or inconclusive.
# What was measured:
# [1] = qHTS assay to identify small molecule antagonists of the sonic hedgehog signaling (Shh) pathway (AID 1259369; calls by dose curve; further: nearly all actives have a fitted effect of over 45% in size; further: potency means the concentration at half of the fitted maximal effect)
# Outline: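 Read-out is luminescence from a firefly luciferase gene controlled by the Gli1 response element, in 3T3Gli1-Luc cells pre-incubated 4hr then exposed to compounds and conditioned medium for 24hr.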
# [2] = target: Estrogen receptor beta (Homo sapiens) (UniProt Q92731); assay: qHTS assay to identify small molecule agonists of the estrogen receptor beta (ER-beta) signaling pathway (AID 1259377; active means well fitted activation curve with a large enough effect in the signal ratio in the repeat runs, not every such curve was filed as active; the % refers to the signal ratio)
# Estrogen receptor beta (Homo sapiens), sequence (Q92731 whole entry, looked up): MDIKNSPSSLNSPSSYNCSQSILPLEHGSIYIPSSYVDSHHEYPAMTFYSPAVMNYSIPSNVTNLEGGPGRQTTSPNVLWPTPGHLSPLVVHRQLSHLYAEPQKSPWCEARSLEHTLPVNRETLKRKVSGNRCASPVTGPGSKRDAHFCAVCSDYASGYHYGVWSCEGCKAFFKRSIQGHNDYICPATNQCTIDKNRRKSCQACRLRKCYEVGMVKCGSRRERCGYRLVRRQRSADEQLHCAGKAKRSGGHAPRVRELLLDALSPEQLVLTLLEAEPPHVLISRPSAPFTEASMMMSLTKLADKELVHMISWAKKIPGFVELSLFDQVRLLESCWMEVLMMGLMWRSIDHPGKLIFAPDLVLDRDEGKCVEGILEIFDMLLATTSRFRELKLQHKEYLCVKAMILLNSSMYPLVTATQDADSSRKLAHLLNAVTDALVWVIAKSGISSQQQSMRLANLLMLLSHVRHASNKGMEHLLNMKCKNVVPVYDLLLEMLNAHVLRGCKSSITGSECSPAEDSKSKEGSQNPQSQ
# Outline: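 Ratiometric beta-lactamase FRET read-out came after 2 h substrate loading at room temperature. It followed 16 h compound treatment at 37C of GripTite HEK293T cells carrying a UAS-bla reporter, plated in 2% charcoal-stripped FBS medium.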
# [3] = target: Estrogen receptor beta (Homo sapiens) (UniProt Q92731); assay: qHTS assay to identify small molecule antagonists of the estrogen receptor beta (ER-beta) signaling pathway (AID 1259378; active means well fitted inhibition curve with a large enough effect in the signal ratio in the repeat runs, not every such curve was filed as active; the % refers to the signal ratio)
# Outline: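 ER-beta-UAS-bla HEK293T (GripTite) cells in 2% charcoal-stripped FBS medium were preincubated 6 hr at 37C, dosed with compound, then stimulated with 1 nM E2 (final) for 16 hr; beta-lactamase reporter read by B/G FRET fluorescence after 2 hr substrate loading.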
# [4] = qHTS assay to identify small molecule agonists of the estrogen receptor beta (ER-beta) signaling pathway - cell viability counter screen (AID 1259380); further: nearly all actives have a fitted effect of over 30% in size; further: potency means the concentration at half of the fitted maximal effect
# Outline: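 Compounds dissolved in DMSO were pin-transferred onto ER-beta-UAS-bla HEK293T cells that had settled 6 hr, and exposure ran 16 hr at 37C. Following the reporter read, CellTiter-Glo luminescence after 30 min at room temperature indicated cytotoxicity.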
# [5] = qHTS assay to identify small molecule antagonists of the estrogen receptor beta (ER-beta) signaling pathway - cell viability counter screen (AID 1259382); further: nearly all actives have a fitted effect of over 55% in size; further: potency means the concentration at half of the fitted maximal effect
# Outline: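 CellTiter-Glo ATP luminescence measured after the LiveBLAzer read in the same wells; ER-beta-UAS-bla HEK293T cells, 16 hr compound treatment with 1nM 17-beta-estradiol agonist at 37C, 5% CO2.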
# [6] = target: Estrogen receptor (Homo sapiens) (UniProt P03372); assay: qHTS assay to identify small molecule agonists of the estrogen receptor alpha (ER-alpha) signaling pathway in the presence of an antagonist (AID 1259383; calls by dose curve; further: top concentration of the series differs between compounds; nearly all actives have a fitted effect of over 15% in size)
# Estrogen receptor (Homo sapiens), sequence (P03372 whole entry, looked up): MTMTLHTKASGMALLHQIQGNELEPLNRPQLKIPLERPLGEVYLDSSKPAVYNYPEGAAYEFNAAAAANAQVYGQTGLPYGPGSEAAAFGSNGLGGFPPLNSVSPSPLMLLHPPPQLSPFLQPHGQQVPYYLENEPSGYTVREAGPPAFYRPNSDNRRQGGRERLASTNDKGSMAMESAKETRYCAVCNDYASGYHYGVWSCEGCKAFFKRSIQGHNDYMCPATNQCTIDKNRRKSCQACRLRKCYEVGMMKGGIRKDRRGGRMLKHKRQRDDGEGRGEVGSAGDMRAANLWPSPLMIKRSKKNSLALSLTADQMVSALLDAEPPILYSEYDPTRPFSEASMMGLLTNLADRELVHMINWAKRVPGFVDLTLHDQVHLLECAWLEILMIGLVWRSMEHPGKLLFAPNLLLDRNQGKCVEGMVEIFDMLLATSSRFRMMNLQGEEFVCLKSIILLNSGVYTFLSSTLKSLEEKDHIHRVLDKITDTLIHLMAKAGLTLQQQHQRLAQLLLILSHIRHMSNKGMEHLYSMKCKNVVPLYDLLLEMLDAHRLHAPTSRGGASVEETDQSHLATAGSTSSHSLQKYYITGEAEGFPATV
# Outline: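 Luminescent ERE-luciferase reporter, VM7Luc4E2 cells (endogenous ER-alpha); 10.0nM ICI-182,780 final; 15-point compound titration; 22hr at 37C; ONE-Glo, 30min RT.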
# [7] = qHTS assay to identify small molecule agonists of the estrogen receptor alpha (ER-alpha) signaling pathway in the presence of an antagonist - cell viability counter screen (AID 1259386);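 further: cells exposed to compounds for 22 h at 37 °C before the viability read; nearly all actives have a fitted effect of over 30% in size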; further: potency means the concentration at half of the fitted maximal effect
# Outline: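 Using estrogen-depleted VM7Luc4E2 cells, the 15-concentration compound series was applied together with 10.0nM ICI-182,780 and incubated 22hr at 37C/5% CO2. Cell viability was then scored by CellTiter-Fluor.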
# [8] = target: Progesterone receptor (Homo sapiens) (UniProt P06401); assay: qHTS assay to identify small molecule agonists of the progesterone receptor (PR) signaling pathway (AID 1346784; calls by dose curve; further: nearly all actives have a fitted effect of over 30% in size)
# Progesterone receptor (Homo sapiens), sequence (P06401 whole entry, looked up): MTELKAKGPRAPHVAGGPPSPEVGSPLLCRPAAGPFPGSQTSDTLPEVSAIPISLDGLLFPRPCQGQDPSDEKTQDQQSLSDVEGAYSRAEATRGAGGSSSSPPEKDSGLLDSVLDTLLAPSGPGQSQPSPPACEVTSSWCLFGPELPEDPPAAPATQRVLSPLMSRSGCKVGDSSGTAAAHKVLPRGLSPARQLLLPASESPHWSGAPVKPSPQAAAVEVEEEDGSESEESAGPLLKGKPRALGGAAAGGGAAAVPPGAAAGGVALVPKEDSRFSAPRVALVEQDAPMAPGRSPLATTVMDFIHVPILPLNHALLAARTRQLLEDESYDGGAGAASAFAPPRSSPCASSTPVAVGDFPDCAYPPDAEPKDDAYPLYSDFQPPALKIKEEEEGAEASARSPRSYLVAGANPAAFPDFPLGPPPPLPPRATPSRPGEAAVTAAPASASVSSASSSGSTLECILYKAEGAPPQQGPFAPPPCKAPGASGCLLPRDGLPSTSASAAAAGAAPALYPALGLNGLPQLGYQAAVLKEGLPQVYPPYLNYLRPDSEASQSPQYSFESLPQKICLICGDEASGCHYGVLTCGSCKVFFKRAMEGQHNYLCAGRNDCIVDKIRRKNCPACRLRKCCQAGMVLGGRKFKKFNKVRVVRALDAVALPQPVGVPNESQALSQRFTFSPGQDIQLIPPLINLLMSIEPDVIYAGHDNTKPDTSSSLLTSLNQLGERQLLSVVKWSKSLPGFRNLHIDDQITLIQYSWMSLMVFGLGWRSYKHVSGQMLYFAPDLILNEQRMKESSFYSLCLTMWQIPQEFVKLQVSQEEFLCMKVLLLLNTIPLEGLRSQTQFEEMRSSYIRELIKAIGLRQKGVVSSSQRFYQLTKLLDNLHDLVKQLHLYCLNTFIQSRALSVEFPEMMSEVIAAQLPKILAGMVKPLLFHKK
# Outline: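 Agonist qHTS: compounds pinned onto 3,000 PR-UAS-bla HEK 293T cells per well in charcoal-stripped serum medium, 16hr at 37C, then beta-lactamase activity measured by LiveBLAzer FRET fluorescence after 2 hours at room temperature.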
# [9] = target: Progesterone receptor (Homo sapiens) (UniProt P06401); assay: qHTS assay to identify small molecule antagonists of the progesterone receptor (PR) signaling pathway (AID 1346795; active means well fitted inhibition curve with a large enough effect in the signal ratio in the repeat runs, not every such curve was filed as active; the % refers to the signal ratio; further: potency means the concentration at half of the fitted maximal effect)
# Outline: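 Antagonist mode with agonist R5020 at 1 nM final and 16 hr incubation at 37C. Reporter was beta-lactamase driven by UAS in HEK293T (PR-UAS-bla), 2% charcoal-stripped serum; signal from LiveBLAzer FRET substrate, 2 hr at room temperature.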
# [10] = qHTS assay to identify small molecule antagonists of the progesterone receptor (PR) signaling pathway - cell viability counter screen (AID 1346798); further: series mostly up to about 92 µM; nearly all actives have a fitted effect of over 50% in size
# Outline: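 Cytotoxicity read as CellTiter-Glo luminescence (30 min, room temperature) in the same wells as the beta-lactamase readout. HEK293T PR-UAS-bla cells in charcoal-stripped 2% FBS received compound and R5020, then 16 h at 37C, 5% CO2.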
# [11] = qHTS assay to identify small molecule agonists of the progesterone receptor (PR) signaling pathway - cell viability counter screen (AID 1346799; calls by dose curve; further: nearly all actives have a fitted effect of over 45% in size)
# Outline: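 Cytotoxicity measured by CellTiter-Glo luminescence (30 min, RT) in the same wells as the PR beta-lactamase agonist read. Those HEK293T cells had 16 h compound treatment at 37 C in 2% charcoal-stripped FBS medium.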
# [12] = qHTS assay to identify small molecule antagonists of the TGF-beta/Smad signaling pathway - cell viability counter screen (AID 1346824); further: nearly all actives have a fitted effect of over 50% in size
# Outline: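 SBE-bla HEK 293T cells were plated overnight at 37 C, then given compounds in DMSO plus TGF-beta1 (added as 0.25 ng/mL solution) for 5 hr. After the bla read, CellTiter-Glo was added to the same wells and luminescence read after 30 min at room temperature.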
# [13] = qHTS assay to identify small molecule agonists of the TGF-beta/Smad signaling pathway (AID 1346859; active means well fitted activation curve with a large enough effect in the signal ratio in the repeat runs, not every such curve was filed as active; the % refers to the signal ratio; further: series mostly up to about 77 µM)
# Outline: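 Fluorescence (ex 405 nm; em 460 and 530 nm) was read 2 h after LiveBLAzer FRET substrate at RT. The preceding compound treatment of overnight-plated SBE-bla HEK293T cells lasted 5 h at 37 C.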
# [14] = target: Thyrotropin-releasing hormone receptor (Homo sapiens) (UniProt P34981); assay: qHTS assay to identify small molecule antagonists of the thyrotropin-releasing hormone receptor (TRHR) signaling pathway (AID 1346877; active means well fitted inhibition curve with a large enough effect in the repeat runs, not every such curve was filed as active; further: potency means the concentration at half of the fitted maximal effect)
# Thyrotropin-releasing hormone receptor (Homo sapiens), sequence (P34981 whole entry, looked up): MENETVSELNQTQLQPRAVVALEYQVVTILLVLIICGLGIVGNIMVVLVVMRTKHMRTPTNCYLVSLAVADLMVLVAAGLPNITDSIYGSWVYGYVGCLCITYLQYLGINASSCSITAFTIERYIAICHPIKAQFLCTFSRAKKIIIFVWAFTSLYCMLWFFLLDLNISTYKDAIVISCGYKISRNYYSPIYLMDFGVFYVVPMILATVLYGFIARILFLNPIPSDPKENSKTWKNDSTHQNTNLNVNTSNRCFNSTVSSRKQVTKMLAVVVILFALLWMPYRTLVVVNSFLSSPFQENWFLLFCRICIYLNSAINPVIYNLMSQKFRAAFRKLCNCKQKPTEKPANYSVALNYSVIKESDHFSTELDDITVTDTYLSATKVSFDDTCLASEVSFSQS
# Outline: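 Calcium signal in dye-loaded TRHR/HEK293 cells; compounds added 5 min before TRH (1 nM final); fluorescence monitored 3 min at 1 s steps.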
# [15] = target: Thyrotropin-releasing hormone receptor (Homo sapiens) (UniProt P34981); assay: qHTS assay to identify small molecule agonists of the thyrotropin-releasing hormone receptor (TRHR) signaling pathway (AID 1346891; calls by dose curve; further: potency means the concentration at half of the fitted maximal effect; on activation: series mostly up to about 58 µM)
# Outline: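 Agonist-mode intracellular calcium readout: kinetic fluorescence over 3 min at 1 s intervals after compound addition to TRHR-HEK293 cells (18 h seeded, 2 h dye-loaded at 37 C). Fifteen concentrations, triplicates.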
# [16] = qHTS assay to identify small molecule agonists of the androgen receptor (AR) signaling pathway in the presence of an antagonist - cell viability counter screen (AID 1259379);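 further: MDA-kb2 human breast cancer cells carrying an MMTV luciferase reporter; series mostly up to about 92 µM; nearly all actives have a fitted effect of over 25% in size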
# Outline: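 Each compound was tested at 15 concentrations on MDA-kb2 cells in the presence of 3.0uM nilutamide. Viability was measured by CellTiter-Fluor fluorescence after a 16 hr incubation at 37C in a CO2-free atmosphere.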
# [17] = target: Thyrotropin receptor (Homo sapiens) (UniProt P16473); assay: qHTS assay to identify small molecule antagonists of the thyroid stimulating hormone receptor (TSHR) signaling pathway (AID 1259385; calls by dose curve; further: nearly all actives have a fitted effect of over 20% in size)
# Thyrotropin receptor (Homo sapiens), sequence (P16473 whole entry, looked up): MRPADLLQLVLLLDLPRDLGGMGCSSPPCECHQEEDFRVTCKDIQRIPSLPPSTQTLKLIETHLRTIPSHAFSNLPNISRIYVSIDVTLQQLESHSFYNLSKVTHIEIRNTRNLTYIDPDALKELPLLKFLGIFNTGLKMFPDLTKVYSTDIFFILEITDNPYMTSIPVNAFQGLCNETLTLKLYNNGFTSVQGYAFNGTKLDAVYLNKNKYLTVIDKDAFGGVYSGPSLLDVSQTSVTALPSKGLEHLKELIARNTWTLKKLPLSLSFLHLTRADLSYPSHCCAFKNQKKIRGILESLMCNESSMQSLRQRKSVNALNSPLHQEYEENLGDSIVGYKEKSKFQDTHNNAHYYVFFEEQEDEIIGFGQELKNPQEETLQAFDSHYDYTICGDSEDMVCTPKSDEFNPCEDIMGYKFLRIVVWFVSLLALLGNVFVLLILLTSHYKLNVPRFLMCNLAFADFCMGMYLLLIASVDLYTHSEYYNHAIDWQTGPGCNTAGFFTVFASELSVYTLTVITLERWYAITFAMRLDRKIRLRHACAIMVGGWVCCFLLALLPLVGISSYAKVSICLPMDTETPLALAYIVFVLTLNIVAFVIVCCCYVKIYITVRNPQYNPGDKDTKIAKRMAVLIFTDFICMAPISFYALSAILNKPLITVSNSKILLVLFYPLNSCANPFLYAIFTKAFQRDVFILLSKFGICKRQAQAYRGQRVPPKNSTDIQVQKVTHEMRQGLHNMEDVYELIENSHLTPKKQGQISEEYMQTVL
# Outline: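 TSHR-HEK293 cells were plated and held 18 h at 37C/5% CO2, then given compound plus Ro20-1724 and stimulated with TSH at 1.5 ng/mL final. After 30 min at room temperature, cAMP was detected with cAMP-d2/anti-cAMP-cryptate (1 h) by fluorescence.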
# [18] = qHTS assay to identify small molecule agonists of the TGF-beta/Smad signaling pathway - cell viability counter screen (AID 1346829); further: top concentration of the series differs between compounds; nearly all actives have a fitted effect of over 45% in size
# Outline: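 Luminescence from CellTiter-Glo, read after a 30 min room-temperature incubation, gives cell viability of SBE-bla HEK 293T cells treated 5 hr with compounds at 37 C.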
# [19] = qHTS assay to identify small molecule agonists or antagonists of the thyroid stimulating hormone receptor (TSHR) signaling pathway - wild type cell line counter screen (AID 1259384; calls by dose curve)
# Outline: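 Wild-type HEK293 cells were plated 18 h at 37 C/5% CO2, pin-dosed with compound plus Ro20-1724 medium, held 30 min at room temperature, then given cAMP-d2 and anti-cAMP-cryptate; fluorescence was read after 1 h. Fifteen concentrations, triplicate.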
SMILES,Potency [1],Potency [2],Potency [3],Potency [4],Potency [5],Potency [6],Potency [7],Potency [8],Potency [9],Potency [10],Potency [11],Potency [12],outcome [13],Potency [14],Potency [15],Potency [16],Potency [17],Potency [18],Potency [19]
Nc1ccc(O)c(N)c1,inactive,inactive,inactive,inactive,inactive,inactive,60.7 µM (active) and 54.5 µM (active),inactive,inactive,inactive,inactive,inactive,inactive,inactive,inactive,–,–,–,–
C=CCCCCCCCCCC,inactive,inactive,inactive,inactive,inactive,–,inactive,inactive,inactive,inactive,inactive,inactive,inactive,inactive,inactive,inactive,–,–,–
Cc1ccc(/C(=C\CN2CCCC2)c2ccccn2)cc1,25.6 µM (active),–,–,inactive,inactive,inactive,inactive,inactive,inactive,inactive,inactive,inactive,inactive,–,–,inactive,inactive,inactive,–
ClC/C=C/CCl,inactive,–,–,inactive,inactive,inactive,inactive,inactive,inactive,inactive,inactive,inactive,inactive,–,inactive,inactive,inactive,–,inactive
CN1CCOCC1,inactive,inactive,inactive,inactive,inactive,–,inactive,inactive,inactive,inactive,inactive,inactive,inactive,–,inactive,inactive,–,inactive,–
Nc1ccc(N)c(Cl)c1,15.4 µM (active),–,–,61 µM (active) and 61.1 µM (active),68.5 µM (active) and 61.1 µM (active),–,61.1 µM (active),inactive,27.3 µM (active),inactive,inactive,inactive,inactive,inactive and 30.2 µM (active),inactive and 4.9 µM (active),inactive,–,–,–
NCCN,inactive,–,–,inactive,inactive,inactive,inactive,inactive,–,inactive,inactive,inactive,inactive,–,–,inactive,inactive,–,–
C=C[C@H]1CN2CC[C@H]1C[C@@H]2[C@@H](O)c1ccnc2ccc(OC)cc12,–,–,–,inactive,inactive,–,inactive,inactive,inactive,inactive,inactive,–,inactive,inactive,inactive,inactive,–,inactive,–
C/C=C/C(=O)N(CC)c1ccccc1C,inactive,–,–,inactive,inactive,inactive,inactive,inactive,inactive,inactive,inactive,inactive,inactive,–,inactive,inactive,inactive,inactive,–
C[N+](C)(C)CCO,inactive,–,–,inactive,inactive,–,inactive,inactive,inactive,inactive,inactive,inactive,inactive,–,–,inactive,inactive,inactive,–
Nc1ccc2c(c1)C(=O)c1ccccc1C2=O,inactive,–,–,–,inactive,inactive,inactive,inactive,inactive,inactive,inactive,inactive,inactive,inactive,inactive,–,–,–,–
O=C(O)CCCCCCCCCCCC(=O)O,inactive,–,–,inactive,inactive,–,inactive,inactive,inactive,inactive,inactive,inactive,–,inactive,inactive,inactive,inactive,–,inactive
C1CN(SSN2CCOCC2)CCO1,12.1 µM (active) and 24.3 µM (active),–,–,inactive and 48.6 µM (active),inactive,inactive,inactive,inactive,inactive,inactive,inactive,–,–,inactive,inactive,inactive,inactive,inactive,–
COc1cc([C@H]2Oc3cc([C@H]4Oc5cc(O)cc(O)c5C(=O)[C@@H]4O)ccc3O[C@@H]2CO)ccc1O,19.3 µM (active),–,–,inactive,inactive,inactive,inactive,inactive,–,inactive,inactive,inactive,–,–,inactive,inactive,–,–,–
Cc1ccc(S(=O)(=O)O)cc1C,inactive,–,–,inactive,inactive,inactive,inactive,inactive,inactive,inactive,inactive,inactive,inactive,–,inactive,inactive,inactive,inactive,–
CC(C)[C@@H]1CC[C@@H](C)CC1=O,24.3 µM (active) and inactive,–,–,inactive,inactive,–,inactive,inactive,inactive,inactive,inactive,inactive,inactive,–,–,inactive,inactive,inactive,–
